Experimental findings from PubChem BioAssay (EPA / NIEHS) are described below.

In experiment [1] the target is human RAR-related Orphan Receptor beta (RORb), RORB (gene 6096) (UniProt Q92753). In words: ATG_RORb_TRANS: Attagene TRANS-FACTORIAL HepG2 Assay for human RAR-related Orphan Receptor beta (RORb) (AID 2283010; active means hit-call score of the fitted dose curve at least 0.9, where 1 is the maximum). The essentials:
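Read-out is reporter mRNA induction, quantified by RT-PCR with fluorescent capillary electrophoresis, 24 h post-dose in transiently transfected HepG2 expressing exogenous NR-Gal4 chimera. Activity fitted upward versus DMSO.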

Experiment [2] concerns the target human RAR-related Orphan Receptor gamma (RORg), RORC (gene 6097) (UniProt P51449). In words: ATG_RORg_TRANS: Attagene TRANS-FACTORIAL HepG2 Assay for human RAR-related Orphan Receptor gamma (RORg) (AID 2283011; active means hit-call score of the fitted dose curve at least 0.9, where 1 is the maximum;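 on AC50: potency for induction of reporter transcripts above DMSO so activators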). The essentials:
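Readout: reporter transcript induction (RT-PCR, fluorescent primer extension, capillary electrophoresis) after 24 h compound exposure of transiently transfected HepG2 cells carrying a RORg-Gal4 chimera and GAL4-UAS reporters; DMSO served as baseline, with increasing signal fitted.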

The target of experiment [3] is Retinoic acid receptor RXR-alpha (Homo sapiens) (UniProt P19793). The experiment is described as follows: ATG_RXRa_TRANS: Attagene TRANS-FACTORIAL HepG2 Assay for human Retinoid X Receptor alpha (RXRa) (AID 2283012; active means hit-call score of the fitted dose curve at least 0.9, where 1 is the maximum). The essentials:
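TRANS format reporting activity of exogenous RXRa-Gal4 chimera in transiently transfected HepG2, 24 h exposure. Reporter transcripts quantified by RT-PCR with capillary electrophoresis, with gain of signal scored relative to DMSO.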

The target of experiment [4] is human Retinoid X Receptor beta (RXRb), RXRB (gene 6257) (UniProt P28702). In words: ATG_RXRb_TRANS: Attagene TRANS-FACTORIAL HepG2 Assay for human Retinoid X Receptor beta (RXRb) (AID 2283013; active means hit-call score of the fitted dose curve at least 0.9, where 1 is the maximum). The essentials:
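Readout is reporter transcript induction after 24 h dosing. It is measured by RT-PCR of total RNA followed by fluorescent capillary electrophoresis. HepG2 liver cells carry transfected multiple reporter units driven by an exogenous RXRb-Gal4 fusion; activity is relative to DMSO.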

Experiment [5] deals with human Vitamin D Receptor (VDR), VDR (gene 7421) (UniProt P11473). In words: ATG_VDR_TRANS: Attagene TRANS-FACTORIAL HepG2 Assay for human Vitamin D Receptor (VDR) (AID 2283022; active means hit-call score of the fitted dose curve at least 0.9, where 1 is the maximum). Summed up:
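HepG2 cells were transiently transfected with multiple GAL4-UAS reporter units, so signal reflects exogenous chimeric receptor-Gal4 activity. After 24 h compound exposure, reporter mRNA was measured by RT-PCR, fluorescent labelling and capillary electrophoresis, fitted for gain of signal versus DMSO.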

Read-out in experiment [6]: E-selectin (Homo sapiens) (UniProt P16581)
In words: BSK_3C_Eselectin: BioMAP Diversity Plus: 3C Assay for Eselectin Biomarker Activity (AID 2283015).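 Further: cell surface E-selectin protein quantified by ELISA 24 h after dosing.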 The conditions noted are these: primary human endothelial cells (HUVEC); actives raise or lower the signal. The essentials: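 Primary human umbilical vein endothelial cells (3C system) were dosed with chemical and cell-surface E-selectin measured by ELISA 24 h later. Bidirectional curve fitting used DMSO as negative control and baseline.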

Read-out in experiment [7]: Interleukin-1 alpha (IL1a), IL1A (gene 3552)
In words: BSK_BE3C_IL1a: BioMAP Diversity Plus: BE3C Assay for Interleukin-1 alpha (IL1a) Biomarker Activity (AID 2283016). The conditions noted are these: primary human bronchial epithelial cells; actives raise or lower the signal. The essentials: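 IL-1a measured by ELISA after 24 h treatment of human primary bronchial epithelial cells, with gain or loss of signal fitted versus DMSO. Parallel cultures stained with SRB gauge overt cytotoxicity.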

Read-out in experiment [8]: Monocyte Chemoattractant Protein-1 (MCP1), CCL2 (gene 6347)
In words: BSK_3C_MCP1: BioMAP Diversity Plus: 3C Assay for Monocyte Chemoattractant Protein-1 (MCP1) Biomarker Activity (AID 2283017). The conditions noted are these: primary human endothelial cells (HUVEC); actives raise or lower the signal. The essentials:
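Primary human umbilical vein endothelial cells (3C system) were exposed to test chemical for 24 h, after which MCP-1 was quantified by ELISA. Activity was fitted bidirectionally against DMSO as negative control and baseline.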

Read-out in experiment [9]: Monocyte Chemoattractant Protein-1 (MCP1), CCL2 (gene 6347)
The experiment is described as follows: BSK_4H_MCP1: BioMAP Diversity Plus: 4H Assay for Monocyte Chemoattractant Protein-1 (MCP1) Biomarker Activity (AID 2283018). Conditions: primary human endothelial cells (HUVEC); actives raise or lower the signal. The essentials: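 ELISA of MCP-1 (CCL2) 24 h after chemical dosing of HUVEC in the BioMAP 4H system. Gain or loss versus DMSO fitted; parallel SRB staining (560 nm) tracked overt cytotoxicity.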

Read-out in experiment [10]: Human Leukocyte Antigen - DR isotype (HLADR), HLA-DRA (gene 3122)
The experiment is described as follows: BSK_3C_HLADR: BioMAP Diversity Plus: 3C Assay for Human Leukocyte Antigen - DR isotype (HLADR) Biomarker Activity (AID 2283019). Conditions: primary human endothelial cells (HUVEC); actives raise or lower the signal. Summed up: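 Primary human umbilical vein endothelial cells (3C system) were dosed with compound and cell-surface HLA-DR was quantified by ELISA at 24 h. Activity was fitted bidirectionally against DMSO as negative control and baseline.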

Read-out in experiment [11]: Interleukin-8 (IL8), CXCL8 (gene 3576)
In words: BSK_3C_IL8: BioMAP Diversity Plus: 3C Assay for Interleukin-8 (IL8) Biomarker Activity (AID 2283020). Conditions: primary human endothelial cells (HUVEC); actives raise or lower the signal. Summed up: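 IL-8 was measured by ELISA in HUVEC cultures 24 h after chemical dosing, with gain or loss of signal fitted relative to DMSO. Parallel SRB total-protein staining tracked overt cytotoxicity.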

Read-out in experiment [12]: Monokine induced gamma interferon (MIG), CXCL9 (gene 4283)
The experiment is described as follows: BSK_3C_MIG: BioMAP Diversity Plus: 3C Assay for Monokine induced gamma interferon (MIG) Biomarker Activity (AID 2283021). The conditions noted are these: primary human endothelial cells (HUVEC); actives raise or lower the signal. The essentials: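 ELISA measurement of MIG in human umbilical vein endothelial cells 24 h after treatment. Cytotoxicity tracked by SRB staining in parallel cultures; gain or loss of signal fitted relative to DMSO.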

The nature of experiment [13]: BSK_3C_SRB: Viability Assessment in the BioMAP Diversity Plus: 3C Assay (AID 2283023).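 Further: fitted both ways against DMSO so a hit may be signal rise or drop.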 Conditions: primary human endothelial cells (HUVEC). The essentials: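 Primary human umbilical vein endothelial cells in the 3C system were read 24 h after compound dosing. Total protein was stained with 0.1% sulforhodamine B after 10% TCA fixation and read at 560 nm, with bidirectional fitting against DMSO as baseline.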

Read-out in experiment [14]: Matrix Metallopeptidase 1 (MMP1), MMP1 (gene 4312)
The experiment is described as follows: BSK_BE3C_MMP1: BioMAP Diversity Plus: BE3C Assay for Matrix Metallopeptidase 1 (MMP1) Biomarker Activity (AID 2283024). The conditions noted are these: primary human bronchial epithelial cells; actives raise or lower the signal. The essentials: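 ELISA measurement of MMP-1 after 24 h compound exposure of primary human bronchial epithelial cells. Changes in either direction fitted relative to DMSO; parallel SRB staining checked overt cytotoxicity.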

Read-out in experiment [15]: Pselectin, SELP (gene 6403)
In words: BSK_4H_Pselectin: BioMAP Diversity Plus: 4H Assay for Pselectin Biomarker Activity (AID 2283026). Conditions: primary human endothelial cells (HUVEC); actives raise or lower the signal. Summed up:
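ELISA of surface P-selectin on HUVEC, 24 h after dosing, with parallel SRB staining (0.1% after 10% TCA fixation, 560 nm) for overt cytotoxicity. Activity fitted in both directions relative to DMSO.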

The nature of experiment [16]: BSK_4H_SRB: Viability Assessment in the BioMAP Diversity Plus: 4H Assay (AID 2283027).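 Further: cells exposed to compound for 24 h before staining.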 Conditions: primary human endothelial cells (HUVEC). Summed up: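 HUVEC, 24 h post-dose; 10% TCA fix, 0.1% SRB stain, A560 nm. Total protein = overt cytotoxicity, parallel to biomarker read. Bidirectional fit vs DMSO baseline.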
Experiment [17] is described as follows: BSK_BE3C_SRB: Viability Assessment in the BioMAP Diversity Plus: BE3C Assay (AID 2283028). Conditions: primary human bronchial epithelial cells. Summed up: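 Human primary bronchial epithelial cells were exposed to test chemicals for 24 h. Total protein in parallel cultures was then measured by staining with 0.1% sulforhodamine B after 10% TCA fixation, with absorbance read at 560 nm. Activity was fitted bidirectionally against DMSO.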

Read-out in experiment [18]: Thrombomodulin, THBD (gene 7056)
In words: BSK_3C_Thrombomodulin: BioMAP Diversity Plus: 3C Assay for Thrombomodulin Biomarker Activity (AID 2283029). Conditions: primary human endothelial cells (HUVEC); actives raise or lower the signal. The essentials:
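ELISA measurement of thrombomodulin on HUVEC surface 24 h after chemical dosing; activity fitted in both directions relative to DMSO vehicle.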

For experiment [19], the target named is human Thyroid Receptor alpha (THRa1), THRA (gene 7067) (UniProt P10827). In words: ATG_THRa1_TRANS: Attagene TRANS-FACTORIAL HepG2 Assay for human Thyroid Receptor alpha (THRa1) (AID 2283014; active means hit-call score of the fitted dose curve at least 0.9, where 1 is the maximum). The essentials: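 HepG2 cells transiently transfected with multiplexed GAL4-UAS reporter units for exogenous chimeric THRa1-Gal4; reporter mRNA measured 24 h after dosing by RT-PCR, 6-FAM labelling, HpaI digestion and capillary electrophoresis. Gain-of-signal fitted versus DMSO baseline.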

Experiment [20] in a line: BSK_3C_Vis: BioMAP Diversity Plus: 3C Assay for Morphology Visualization (AID 2283025).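 Further: fitted both ways so gain or loss versus DMSO counts.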 Conditions: primary human endothelial cells (HUVEC). Summed up: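 Light-microscopy visualization of HUVEC cultures at 24 h post-treatment, with DMSO as baseline for bidirectional fitting.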

Records with an inconclusive call do not appear. Active and inactive are the calls of the source. How the source made its calls, unless noted: active means hit-call score of the fitted dose curve at least 0.9, where 1 is the maximum; inactive means score below 0.9.

Sequence of Retinoic acid receptor RXR-alpha (Homo sapiens) (P19793 whole entry, looked up, the tested form may be a part): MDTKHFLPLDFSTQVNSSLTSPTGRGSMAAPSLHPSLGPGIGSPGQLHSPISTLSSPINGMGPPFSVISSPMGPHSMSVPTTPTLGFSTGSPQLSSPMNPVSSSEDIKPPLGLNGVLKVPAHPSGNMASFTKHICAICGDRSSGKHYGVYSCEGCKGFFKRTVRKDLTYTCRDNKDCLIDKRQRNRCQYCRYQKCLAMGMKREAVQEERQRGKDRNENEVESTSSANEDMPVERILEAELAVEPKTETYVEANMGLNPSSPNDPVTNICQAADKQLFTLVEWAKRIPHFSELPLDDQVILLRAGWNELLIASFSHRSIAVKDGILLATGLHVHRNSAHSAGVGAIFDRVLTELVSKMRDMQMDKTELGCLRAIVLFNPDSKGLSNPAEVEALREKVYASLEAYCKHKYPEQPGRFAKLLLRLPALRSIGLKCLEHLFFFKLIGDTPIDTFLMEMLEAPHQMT
Sequence of human RAR-related Orphan Receptor beta (RORb), RORB (gene 6096) (Q92753 whole entry, looked up, the tested form may be a part): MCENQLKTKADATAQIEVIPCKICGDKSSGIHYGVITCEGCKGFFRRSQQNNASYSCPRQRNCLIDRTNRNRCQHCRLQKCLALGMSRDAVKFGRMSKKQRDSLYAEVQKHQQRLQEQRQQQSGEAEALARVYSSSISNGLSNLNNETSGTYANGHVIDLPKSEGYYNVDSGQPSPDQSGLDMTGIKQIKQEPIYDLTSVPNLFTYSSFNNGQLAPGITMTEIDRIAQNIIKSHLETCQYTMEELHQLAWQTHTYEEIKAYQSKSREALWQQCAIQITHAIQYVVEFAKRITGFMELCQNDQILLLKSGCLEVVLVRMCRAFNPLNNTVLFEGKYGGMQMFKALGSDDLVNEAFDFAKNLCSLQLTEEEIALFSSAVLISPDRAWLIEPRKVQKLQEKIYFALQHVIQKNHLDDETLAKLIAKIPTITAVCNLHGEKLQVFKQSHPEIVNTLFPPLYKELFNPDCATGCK
Sequence of human Thyroid Receptor alpha (THRa1), THRA (gene 7067) (P10827 whole entry, looked up, the tested form may be a part): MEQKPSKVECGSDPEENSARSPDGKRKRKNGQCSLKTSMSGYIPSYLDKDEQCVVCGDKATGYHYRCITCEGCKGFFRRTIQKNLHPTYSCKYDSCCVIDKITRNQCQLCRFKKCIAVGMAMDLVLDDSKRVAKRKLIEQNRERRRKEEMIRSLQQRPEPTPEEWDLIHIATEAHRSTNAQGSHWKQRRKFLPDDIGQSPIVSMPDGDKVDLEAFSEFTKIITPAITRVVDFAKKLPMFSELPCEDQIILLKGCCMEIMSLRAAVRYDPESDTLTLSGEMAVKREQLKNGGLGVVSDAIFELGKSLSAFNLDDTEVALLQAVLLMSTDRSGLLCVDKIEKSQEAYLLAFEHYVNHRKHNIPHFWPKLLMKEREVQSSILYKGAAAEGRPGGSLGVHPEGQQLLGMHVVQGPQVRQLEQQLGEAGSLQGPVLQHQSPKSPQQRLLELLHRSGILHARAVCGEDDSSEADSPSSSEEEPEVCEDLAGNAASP
Sequence of human Retinoid X Receptor beta (RXRb), RXRB (gene 6257) (P28702 whole entry, looked up, the tested form may be a part): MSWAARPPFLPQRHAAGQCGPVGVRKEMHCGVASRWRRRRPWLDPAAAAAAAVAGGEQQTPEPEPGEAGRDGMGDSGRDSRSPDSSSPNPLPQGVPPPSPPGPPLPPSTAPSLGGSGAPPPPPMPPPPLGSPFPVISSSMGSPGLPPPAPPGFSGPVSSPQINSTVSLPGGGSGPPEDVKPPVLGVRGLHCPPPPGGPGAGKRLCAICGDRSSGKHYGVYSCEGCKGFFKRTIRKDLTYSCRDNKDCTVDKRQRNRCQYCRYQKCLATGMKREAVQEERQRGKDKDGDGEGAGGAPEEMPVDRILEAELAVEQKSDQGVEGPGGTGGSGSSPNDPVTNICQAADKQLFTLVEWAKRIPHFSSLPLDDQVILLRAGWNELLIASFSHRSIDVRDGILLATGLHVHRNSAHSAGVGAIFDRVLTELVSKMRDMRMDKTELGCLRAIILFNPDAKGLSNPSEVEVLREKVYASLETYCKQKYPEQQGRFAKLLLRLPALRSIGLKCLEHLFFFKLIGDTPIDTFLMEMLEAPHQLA
Sequence of human Vitamin D Receptor (VDR), VDR (gene 7421) (P11473 whole entry, looked up, the tested form may be a part): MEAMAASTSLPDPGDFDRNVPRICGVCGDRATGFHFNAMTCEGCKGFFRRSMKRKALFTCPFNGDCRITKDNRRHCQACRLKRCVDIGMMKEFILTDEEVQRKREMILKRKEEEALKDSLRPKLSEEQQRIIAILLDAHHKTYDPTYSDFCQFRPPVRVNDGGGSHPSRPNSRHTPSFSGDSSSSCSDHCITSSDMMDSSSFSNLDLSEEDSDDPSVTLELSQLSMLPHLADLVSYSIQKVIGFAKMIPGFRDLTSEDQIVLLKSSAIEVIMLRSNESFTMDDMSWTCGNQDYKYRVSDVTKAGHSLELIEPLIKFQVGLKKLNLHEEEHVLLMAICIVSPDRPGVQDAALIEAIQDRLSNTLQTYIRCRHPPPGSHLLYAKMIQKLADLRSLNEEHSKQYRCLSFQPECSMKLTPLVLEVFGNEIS
Sequence of human RAR-related Orphan Receptor gamma (RORg), RORC (gene 6097) (P51449 whole entry, looked up, the tested form may be a part): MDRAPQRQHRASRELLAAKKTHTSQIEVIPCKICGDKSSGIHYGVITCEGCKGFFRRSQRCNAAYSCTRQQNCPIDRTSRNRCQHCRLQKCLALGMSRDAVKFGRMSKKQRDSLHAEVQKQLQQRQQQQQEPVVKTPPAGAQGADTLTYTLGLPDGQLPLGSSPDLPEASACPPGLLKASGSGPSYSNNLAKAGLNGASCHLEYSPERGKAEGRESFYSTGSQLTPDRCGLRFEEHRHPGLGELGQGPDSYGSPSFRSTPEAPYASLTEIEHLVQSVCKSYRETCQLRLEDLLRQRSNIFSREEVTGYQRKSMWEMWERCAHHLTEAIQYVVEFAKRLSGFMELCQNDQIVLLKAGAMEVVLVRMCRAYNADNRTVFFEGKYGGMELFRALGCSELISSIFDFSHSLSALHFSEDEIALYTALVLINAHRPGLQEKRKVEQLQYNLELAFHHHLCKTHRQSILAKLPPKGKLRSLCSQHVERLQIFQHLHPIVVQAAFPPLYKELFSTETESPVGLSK
Sequence of E-selectin (Homo sapiens) (P16581 whole entry, looked up): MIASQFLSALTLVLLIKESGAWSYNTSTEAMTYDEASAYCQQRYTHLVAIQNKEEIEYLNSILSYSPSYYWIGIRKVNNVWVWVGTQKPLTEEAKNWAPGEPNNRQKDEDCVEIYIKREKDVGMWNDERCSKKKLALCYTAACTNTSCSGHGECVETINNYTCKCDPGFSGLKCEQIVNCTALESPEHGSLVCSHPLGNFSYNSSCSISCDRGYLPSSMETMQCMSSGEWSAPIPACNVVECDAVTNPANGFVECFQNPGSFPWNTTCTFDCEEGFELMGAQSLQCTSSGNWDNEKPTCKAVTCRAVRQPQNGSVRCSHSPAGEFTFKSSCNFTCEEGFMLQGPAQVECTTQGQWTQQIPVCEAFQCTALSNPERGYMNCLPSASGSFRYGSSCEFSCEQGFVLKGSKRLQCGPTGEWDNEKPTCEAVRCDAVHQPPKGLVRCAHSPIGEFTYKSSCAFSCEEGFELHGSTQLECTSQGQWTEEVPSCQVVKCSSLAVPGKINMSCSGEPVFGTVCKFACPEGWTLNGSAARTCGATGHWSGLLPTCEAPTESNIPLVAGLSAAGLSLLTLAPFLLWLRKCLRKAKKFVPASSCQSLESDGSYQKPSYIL

As for `CC(C)(C)C1CCC(=O)CC1`, the outcome in experiment [1], in experiment [2], in experiment [3], in [4] and in [5] was inactive.

As to `CC(=O)c1ccc(S(=O)(=O)NC(=O)NC2CCCCC2)cc1`, the outcome in [1], in experiment [2] and in experiment [5] was inactive.

As to `CCCC(C)C(=O)OCC` (configuration not stated), the molecule was called inactive in experiment [1], in experiment [2], in experiment [6], in [7], in [8] and in [9]. For the same molecule, the result in experiment [10], in experiment [11], in [12], in experiment [13], in experiment [14] and in [15] was inactive. Also, the result in [16], in experiment [17] and in [18] was inactive.

Consider `Cc1ccc2c(c1)CCCN2`, for which the outcome in experiment [1], in [3] and in [4] was inactive.

As usually defined, the AC50 is the concentration giving half of the maximal activity seen. As for `Cc1ccc([N+](=O)[O-])cc1N`, the result in experiment [1], in [4], in experiment [19], in experiment [7], in experiment [8] and in experiment [9] was inactive. The outcome in experiment [10], in [11], in [12], in experiment [5], in experiment [13] and in experiment [14] was inactive. Besides, the outcome in [20], in experiment [15], in experiment [16], in [17] and in experiment [18] was inactive. Besides, the half-maximal activity concentration (AC50) in experiment [2] was 25.7 µM (active).

Regarding `C=Cc1ccc(OC(C)=O)cc1`, the result in experiment [1], in experiment [2], in experiment [3], in experiment [4], in experiment [19] and in experiment [5] was inactive.

Regarding `CCN1CN(CC)CN(CC)C1`, the molecule was classed as inactive in experiment [1], in experiment [2], in experiment [3], in experiment [7], in [8] and in experiment [9]. For the same molecule, the result in experiment [11], in [12], in experiment [13], in experiment [20], in experiment [15] and in [16] was inactive. The result in [17] and in [18] was inactive. The half-maximal activity concentration (AC50) in [10] was 20 µM (active); in experiment [14], 0.112 µM (active).

Turning to `CCCCNC(=S)NCCCC`, the call in experiment [1], in [2], in experiment [4] and in experiment [19] was inactive.

In the case of `CC(=O)OC1CCCCC1`, the molecule was called inactive in experiment [1], in experiment [2], in [3] and in experiment [5].

Turning to `CC(C)(C)N`, the call in [1], in [2], in [3], in experiment [4] and in [5] was inactive.

Take `CCC(C)C(=O)OC` (configuration not stated): the molecule was called inactive in experiment [1], in experiment [2], in experiment [3] and in experiment [4].

Consider `CC(C)(CO)C(O)C(=O)NCCCO` (configuration not stated), for which the call in experiment [1], in experiment [2], in experiment [3] and in experiment [5] was inactive.

In the case of `CCC1COC(=O)O1` (configuration not stated), the call in experiment [1], in experiment [2], in experiment [3] and in experiment [5] was inactive. In addition, in experiment [4], the AC50 was 70.1 µM (active).

As for `CC(C)C(=O)OCCc1ccccc1`, the result in experiment [1], in experiment [2], in experiment [19], in [7], in experiment [8] and in experiment [9] was inactive. The result in [10], in experiment [11], in [12], in experiment [13], in [14] and in [15] was inactive. Further, the result in [16], in [17] and in [18] was inactive.
